The record followed here is article PMC7010328.

Experiment [1] deals with Nucleosome assembly protein 1-like 1 (UniProt P55209). Description: cross-link between two proteins; cross-linking mass spectrometry.
The target of experiment [2] is Small ribosomal subunit protein uS11 (UniProt P62263). The experiment is described as above.

UniProt P55209, sequence (P55209 whole entry): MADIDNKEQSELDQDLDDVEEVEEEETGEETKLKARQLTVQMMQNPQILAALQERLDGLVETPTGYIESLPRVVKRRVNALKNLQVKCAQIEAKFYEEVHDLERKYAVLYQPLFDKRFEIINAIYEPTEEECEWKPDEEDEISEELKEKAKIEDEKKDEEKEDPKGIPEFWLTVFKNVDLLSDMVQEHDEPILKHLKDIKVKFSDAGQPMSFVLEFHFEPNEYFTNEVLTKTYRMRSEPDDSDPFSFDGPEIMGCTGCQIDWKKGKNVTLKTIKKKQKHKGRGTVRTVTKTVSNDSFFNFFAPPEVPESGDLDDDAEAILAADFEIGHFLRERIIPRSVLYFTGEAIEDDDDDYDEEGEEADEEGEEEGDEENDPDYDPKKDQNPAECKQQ

Consider “60 kDa heat shock protein, mitochondrial, P10809”, for which the “listed as a hit” value in experiment [1] and in experiment [2] was “yes” throughout.
